According to PubChem BioAssay (NCI):
This is part of a sample that, as a whole, favours compounds with a hit. Of some 83,000 tested, about 20% had one in any assay.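 Negative percent growth values reflect cell death: -40 means 40% of the cells present at the start died, and -100 means all died.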 A number with no mark means an inactive call. Calls of active or inactive are those of the source. Rule for the calls: active = growth percent below 10; inactive = the rest.

How the values were obtained:
Experiment in all cases: NCI-60 one-dose screen, 48 h (100 = growth as untreated, 0 = no growth, -100 = all killed)
Conditions in all cases: 10 µM unless noted
HCT-15 colon = tested on: HCT-15 colon
HT29 colon = tested on: HT29 colon
SNB-75 CNS = tested on: SNB-75 CNS
SNB-19 CNS = tested on: SNB-19 CNS
U251 CNS = tested on: U251 CNS
PC-3 prostate = tested on: PC-3 prostate
UACC-62 melanoma = tested on: UACC-62 melanoma
LOX IMVI melanoma = tested on: LOX IMVI melanoma
SK-MEL-28 melanoma = tested on: SK-MEL-28 melanoma
SK-MEL-2 melanoma = tested on: SK-MEL-2 melanoma
EKVX NSCLC = tested on: EKVX NSCLC
SN12C renal = tested on: SN12C renal
UO-31 renal = tested on: UO-31 renal
TK-10 renal = tested on: TK-10 renal
ACHN renal = tested on: ACHN renal
CAKI-1 renal = tested on: CAKI-1 renal
A498 renal = tested on: A498 renal
CCRF-CEM leukemia = tested on: CCRF-CEM leukemia
MOLT-4 leukemia = tested on: MOLT-4 leukemia
SK-MEL-5 melanoma = tested on: SK-MEL-5 melanoma

Row | Compound | growth (HCT-15 colon) | growth (HT29 colon) | growth (SNB-75 CNS) | growth (SNB-19 CNS) | growth (U251 CNS) | growth (PC-3 prostate) | growth (UACC-62 melanoma) | growth (LOX IMVI melanoma) | growth (SK-MEL-28 melanoma) | growth (SK-MEL-2 melanoma) | growth (EKVX NSCLC) | growth (SN12C renal) | growth (UO-31 renal) | growth (TK-10 renal) | growth (ACHN renal) | growth (CAKI-1 renal) | growth (A498 renal) | growth (CCRF-CEM leukemia) | growth (MOLT-4 leukemia) | growth (SK-MEL-5 melanoma)
1 | COc1cc(C(=O)/C=C/c2ccc(OCCCCCC[P+](c3ccccc3)(c3ccccc3)c3ccccc3)cc2)cc(OC)c1OC | -54.7% (active) | -14.1% (active) | -11.1% (active) | -73.3% (active) | -100% (active) | -54.9% (active) | -80.3% (active) | -100% (active) | -60.4% (active) | -67.3% (active) | -9.14% (active) | -63.8% (active) | 1.6% (active) | -72% (active) | -44.5% (active) | 13.2% | -42% (active) | 20.3% | 14% | –
2 | O=C(Cc1ccc(F)c(Cl)c1)Nc1cc(C2(C(F)(F)F)CC2)nn1Cc1ccccc1 | 93.9% | 18% | -21.6% (active) | 9.43% (active) | 24.3% | 86.8% | 65.9% | 86.3% | 98% | 18.9% | – | 49.3% | 42.4% | 81% | 35.9% | 10.1% | -2.62% (active) | 15% | 93% | 83.6%
3 | NCCCNc1nc2ccccc2c2c(=O)c3cc(F)cc(F)c3sc12 | 77% | -49.7% (active) | 74.7% | 87.1% | -69.2% (active) | 73.8% | 103% | 60% | -87.1% (active) | 111% | – | 80.8% | -95% (active) | 87.1% | -60.3% (active) | 61.1% | 43.5% | -6.51% (active) | 60.7% | 92.3%
4 | CC1=C(SCCC(=O)OC(C[Se]C2=C(C)C(=O)c3ccccc3C2=O)C(=O)NC(C)(C)C)C(=O)c2ccccc2C1=O (stereo unspecified) | 1.48% (active) | -5.09% (active) | -95.9% (active) | -92.6% (active) | -69% (active) | -64% (active) | -91.2% (active) | -52.2% (active) | -96% (active) | 2.5% (active) | – | -64.4% (active) | – | -94.3% (active) | -78.3% (active) | -56.4% (active) | -40.6% (active) | -23% (active) | 13.1% | -99.4% (active)
5 | CCOc1c(B(O)O)cccc1-c1nc2ccc3[nH]ncc3c2c2c1CCCC2 | 48.4% | 78.7% | -38.5% (active) | 85.2% | 75.4% | 68.3% | 88.1% | 37% | 96.5% | 113% | 47.5% | 62.7% | 29.9% | 19.7% | 51.1% | -26.9% (active) | 61.8% | 44% | 28.8% | –
6 | C[N+]1=C(/C=C/c2ccc(O)c3ncccc23)C(C)(C)c2ccccc21 | 25% | 96.9% | 30.8% | 27.9% | 17.1% | 71.2% | 39.2% | 40.4% | 51.5% | 44.9% | – | 42.7% | 30.6% | 97.1% | 31% | 25.7% | 101% | 75.8% | 56.1% | 1.13% (active)
7 | NCCCNc1nc2ccccc2c2c(=O)c3cc(F)cc(Cl)c3sc12 | 64.1% | 4.38% (active) | 69.7% | 89.4% | -63.9% (active) | 59.4% | 98.7% | 79.4% | 107% | 105% | 91.9% | 82.7% | 58.4% | 106% | 61.9% | 63.1% | 66.3% | 6.83% (active) | 77.7% | –
8 | CC(C)OC(=O)Nc1ccc(-c2nc(-c3cccc(OCCN4CCOCC4)c3)c(-c3ccnc(Br)c3)[nH]2)cc1 | 4.55% (active) | 1.53% (active) | -19.3% (active) | 22.5% | 17.3% | 19.7% | 15.1% | 3.35% (active) | 0.701% (active) | 32.5% | 50.3% | 57.6% | -15.9% (active) | 68.1% | 28.4% | 35.5% | -9.64% (active) | 16.8% | 0.706% (active) | –
